Source: ChEMBL document CHEMBL3433997, “St. Jude Leishmania screening dataset” (2016)

What follows are compounds tested against Glucose transporter (Leishmania mexicana) (UniProt O61059) (assay: ST_JUDE_LEISH: Cytotoxicity at 2uM final concentration against transgenic Leishmania Mexicana promastigotes LmGT2 that are glucose transport deficient and complemented with the L. Mexicana glucose transporter 2. Activity is measured by DNA content using SYBR green in vitro).
Type: functional

**Q.** With `CC(C)NCc1ccc(-c2ccc(NC(=O)c3cccc(C#N)c3)cc2)cc1` as the compound, how does the inhibition read?
**A.** The inhibition was -1%.

**Q.** Which inhibition does the source give for `CSc1ccccc1NC(=S)NC1CCN(CCCCCNC(=O)/C=C/c2ccc(Cl)c(Cl)c2)CC1` here?
**A.** The inhibition was 4%.

**Q.** `COc1ccc(S(=O)(=O)N2CCC3(CC2)OCC(=O)NC3c2ccc(Cl)c(Cl)c2)cc1` (centres undefined) was tested. Which inhibition did it give?
**A.** Its inhibition is 0.92%.

**Q.** `O=C(Cc1ccc(NC(=O)c2ccc(O)c(-c3ccc(Cl)c(Cl)c3)c2)cc1)NCc1cccc(C(F)(F)F)c1` was tested. Which inhibition did it give?
**A.** Its inhibition is 1.16%.

**Q.** How did the inhibition turn out when `O=C(NCCNc1ccnc(NCc2ccc(F)cc2)n1)c1cc2ccccc2s1` was run?
**A.** Its inhibition is -0.4%.

**Q.** For `CN1CCC(NCc2ccc(-c3ccc(S(=O)(=O)NCc4ccccc4)c(F)c3)cc2)CC1`, which inhibition is on record?
**A.** The inhibition was 7.68%.

**Q.** With `O=c1cc(NCCC(CNCc2ccoc2)NCc2cc(Br)cc(Br)c2)[nH]c2ccccc12` (centres undefined) as the compound, how does the inhibition read?
**A.** The inhibition was 9.4%.

**Q.** For `CC(C)(C)c1ccc(CN2CCC(CNC(=O)c3cc(-c4cccc(Cl)c4)cs3)C2)cc1` (centres undefined), which inhibition is on record?
**A.** The inhibition was 1.5%.

**Q.** With `O=[N+]([O-])c1ccc(Oc2ccccc2CNCC2CCN(CC3CCCCC3)CC2)cc1` as the compound, how does the inhibition read?
**A.** The inhibition was 7.15%.

**Q.** How did the inhibition turn out when `O=C(Nc1ccc2[nH]c(-c3ccccc3)nc2c1)c1cc(-c2ccc3c(c2)OCCO3)n[nH]1` was run?
**A.** Its inhibition is 11.4%.

**Q.** With `N#Cc1ccc(-c2ccc(C(=O)NCCCCN3CCC(c4ccncc4)CC3)cc2)cc1` as the compound, how does the inhibition read?
**A.** The inhibition was 2.75%.

**Q.** Which inhibition does the source give for `CC(C)C(=O)n1ncc2c3c(N)nc(N)nc3ccc21` here?
**A.** The inhibition was -0.01%.

**Q.** How did the inhibition turn out when `COc1ccc(CN2CCN(Cc3cc(Cl)ccc3O)CC2CCO)c(C)c1C` (centres undefined) was run?
**A.** The inhibition was 0.13%.

**Q.** `CN1CCCN(Cc2ccc(-c3cccc(NC(=O)c4ccc(Cl)cc4)c3)cc2)CC1` was tested. Which inhibition did it give?
**A.** The inhibition was 0.76%.

**Q.** `N#Cc1ccc(CN2CCC(Oc3ccc(NC(=O)c4ccco4)cc3Cl)CC2)cc1` was tested. Which inhibition did it give?
**A.** The inhibition was 7.81%.

**Q.** `CCCCNc1ccc(C(=O)NC2CCN(C[C@H](O)c3ccnc4ccc(OC)cc34)CC2)cc1` was tested. Which inhibition did it give?
**A.** The inhibition was 3.39%.

**Q.** For `COc1c(C2CCN(CCCCNC(=O)c3cc(-c4ccc(C#N)cc4)n[nH]3)CC2)ccc2c1CCCC2`, which inhibition is on record?
**A.** Its inhibition is 1.75%.

**Q.** For `Fc1cccc(COc2ccc(Nc3ncnc4cc(/C=C/[C@@H]5CCCN5)sc34)cc2Cl)c1`, which inhibition is on record?
**A.** The inhibition was 1.52%.

**Q.** Which inhibition does the source give for `O=C(NCc1ccccc1)NC1CCN(c2ccnc3cc(Cl)ccc23)C1` (centres undefined) here?
**A.** The inhibition was 0.94%.

**Q.** With `CC(CN1CCN(C)CC1)C(=O)Nc1ccc(-c2cccc(-c3nc4ccccc4[nH]3)c2)cc1` (centres undefined) as the compound, how does the inhibition read?
**A.** Its inhibition is -0.2%.

**Q.** `CCC(C)NC(=O)Cn1c2ncccc2c(=O)n1-c1ccc(C)cc1` (centres undefined) was tested. Which inhibition did it give?
**A.** The inhibition was 0.04%.

**Q.** Which inhibition does the source give for `CCC1CCc2cc(N)cc(-c3nc4c(c(C)nn4CC)c(=O)[nH]3)c2O1` (centres undefined) here?
**A.** The inhibition was 3.42%.

**Q.** `CNCCNCc1cccc(-c2cccc(-c3nc4cc(C(F)(F)F)ccc4[nH]3)c2)c1` was tested. Which inhibition did it give?
**A.** Its inhibition is 0.13%.

**Q.** Which inhibition does the source give for `CCc1cn2c3c(cc(C(=O)N[C@@H](Cc4cccc(F)c4)[C@H](O)CNC4CC4)cc13)N(C)S(=O)(=O)CC2` here?
**A.** The inhibition was 4.48%.

**Q.** `O=C(NC1CCCCC1)N(Cc1cccc(-c2cccc(CNC3CCCC3)c2)c1)C1CCN(Cc2ccccc2)CC1` was tested. Which inhibition did it give?
**A.** The inhibition was 7.71%.

**Q.** Which inhibition does the source give for `Cc1cccc(C(=O)Nc2ccnc(N(C)CCCN(C)Cc3cccc(C#N)c3)c2)c1` here?
**A.** Its inhibition is 2.02%.

**Q.** With `CN1CCCC(CN2CCN(Cc3cccc(-c4cccc(-c5nc6ccccc6[nH]5)c4)c3)CC2)C1` (centres undefined) as the compound, how does the inhibition read?
**A.** Its inhibition is -0.86%.

**Q.** Which inhibition does the source give for `Fc1ccc(NC(S)=NN=Cc2ccccn2)cc1` here?
**A.** The inhibition was -1.91%.

**Q.** `N#Cc1ccc2c(c1)CN(CCC1CCC(NC(=O)c3cc4cc(OC(F)(F)F)ccc4[nH]3)CC1)CC2` (centres undefined) was tested. Which inhibition did it give?
**A.** Its inhibition is 0.85%.

**Q.** With `Cc1ccc2c(c1)NCC21CCN(C[C@@H](O)C2CCN(c3ccnc(Cl)c3)CC2)CC1C` (some centres undefined) as the compound, how does the inhibition read?
**A.** Its inhibition is 0.18%.

**Q.** How did the inhibition turn out when `CCC[C@@H]([C@@H](CC(C)C)C(=O)N[C@@H](CCCCNC(=O)c1cccc(OC)c1)C(=O)Nc1nccs1)N(O)C=O` was run?
**A.** Its inhibition is 5.1%.

**Q.** How did the inhibition turn out when `CN(CCN)Cc1ccc(-c2ccc(-c3nc4cc(C(F)(F)F)ccc4[nH]3)s2)cc1` was run?
**A.** Its inhibition is 11.4%.

**Q.** Which inhibition does the source give for `N#Cc1ccc2c(c1)CCN(CCC1CCC(NC(=O)c3ccc(-c4ccccn4)s3)CC1)CC2` (centres undefined) here?
**A.** Its inhibition is 9.9%.

**Q.** `CCCOc1cc(O)c(-c2[nH]nc(C)c2Oc2ccccc2)cc1CC` was tested. Which inhibition did it give?
**A.** Its inhibition is -1%.

**Q.** `CC(C)(C)c1ccc(CNC(=O)/C=C/c2ccc(-c3nc4cc(C(C)(C)C)ccc4[nH]3)cc2)cc1` was tested. Which inhibition did it give?
**A.** The inhibition was 4.02%.

**Q.** `COc1ccc(C2C(C(=O)Nc3cc(Cl)c(OC)cc3OC)c3ccccc3C(=O)N2C)cc1` (centres undefined) was tested. Which inhibition did it give?
**A.** Its inhibition is -1.07%.

**Q.** Which inhibition does the source give for `N=C(N)NN=CC(=O)Nc1ccc(Cl)c(C(F)(F)F)c1` here?
**A.** The inhibition was 9.08%.

**Q.** With `CC1=C(C(=O)Nc2cc3cn[nH]c3cc2F)C(c2cccc(NS(C)(=O)=O)c2)CC(=O)N1` (centres undefined) as the compound, how does the inhibition read?
**A.** Its inhibition is 2.34%.

**Q.** For `Cc1cc(N[C@@H](CC(C)C)C(=O)NCCc2ccccc2)nc(Nc2ccccc2)n1`, which inhibition is on record?
**A.** Its inhibition is 2.63%.
